From paper PMC5540273 (PLoS ONE, 2017) come the findings set out here.

Like-named read-outs stand apart in the source and are kept apart here.

Assay [1] deals with FLT1. The following applies: concentration: 1 μM, replicates: in singlicate; n = 1.
In assay [2] the test system is FLT3-autoinhibited. Particulars: concentration: 1 μM, replicates: in singlicate; n = 1.
Assay [3] concerns FLT3. Particulars: concentration: 1 μM, replicates: in singlicate; n = 1.
Assay [4] deals with FLT4. The following applies: concentration: 1 μM, replicates: in singlicate; n = 1.
Assay [5] deals with FRK. The following applies: concentration: 1 μM, replicates: in singlicate; n = 1.
Assay [6] relates to FYN. Particulars: concentration: 1 μM, replicates: in singlicate; n = 1.
Assay [7] has as its system GAK. Particulars: concentration: 1 μM, replicates: in singlicate; n = 1.
In assay [8] the test system is T1, GCN2(Kin.Dom.2,S808G).
T1 construct: gene EIF2AK4
Particulars: concentration: 1 μM, replicates: in singlicate; n = 1.

For assay [9], the system named is GRK1. The following applies: concentration: 1 μM, replicates: in singlicate; n = 1.
Assay [10] deals with T2, GRK2.
T2 construct: gene ADRBK1
The following applies: concentration: 1 μM, replicates: in singlicate; n = 1.

Assay [11] has as its system T3, GRK3.
T3 construct: gene ADRBK2
Particulars: concentration: 1 μM, replicates: in singlicate; n = 1.

Assay [12] concerns GRK4. The following applies: concentration: 1 μM, replicates: in singlicate; n = 1.
Assay [13] deals with GRK7. The following applies: concentration: 1 μM, replicates: in singlicate; n = 1.
For assay [14], the system named is GSK3A. Particulars: concentration: 1 μM, replicates: in singlicate; n = 1.
Assay [15] deals with GSK3B. The following applies: n = 1.
The subject of assay [16] is T4, HASPIN.
T4 construct: gene GSG2
Particulars: concentration: 1 μM, replicates: in singlicate; n = 1.

Assay [17] has as its system HCK. The following applies: concentration: 1 μM, replicates: in singlicate; n = 1.
Assay [18] concerns HIPK1. The following applies: concentration: 1 μM, replicates: in singlicate; n = 1.
In assay [19] the test system is HIPK2. Particulars: concentration: 1 μM, replicates: in singlicate; n = 1.
For assay [20], the system named is HIPK3. The following applies: concentration: 1 μM, replicates: in singlicate; n = 1.
Setting [21] is: concentration: 1 μM, replicates: in singlicate.
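Further: KINOMEscan kinase panel screen.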

In the case of `COC(=O)C(Cc1ccccc1)NC(=O)NC1CCN(c2ccnc(Nc3ccc(F)cc3)n2)C1` (stereo not drawn) [GSK1379714], the “%Inh” value is recorded as 33% in [1]; 5% in assay [2]; 2% in assay [3]; 0% in assay [4]; 0% in [5]; 0% in [6]. Further, the “%Inh” value in assay [7] is recorded as 0%; in assay [8], 6%; in [9] it was 100%; in [10], 0%; in assay [11], 58%; in assay [12], 1%. Besides, the “%Inh” value in [13] came to 0%; in assay [14], 13%; in [15] (setting [21]), 6%; in assay [16] it was 24%; in assay [17], 4%; in assay [18], 0%. For the same compound, the “%Inh” value in [19] and in assay [20] was 0% each time.
For the compound `CC[C@@H]1CO[C@H](C(=O)Nc2ccccc2)CN1c1cc(-c2ccc3c(N)n[nH]c3c2)nc(NC)n1` [GSK2376236], the “%Inh” value came out at 28% in assay [1]; 0% in assay [2]; 0% in assay [3]; 20% in assay [4]; 0% in [5]; 39% in [6]. Also, the “%Inh” value in assay [7] came to 26%; in assay [8] it was 0%; in [9] it was 0%; in [10] it was 0%; in assay [11], 0%; in assay [12] it was 0%. Besides, the “%Inh” value in assay [13] was determined as 0%; in assay [14], 12%; in assay [15] (setting [21]), 17%; in assay [16], 0%; in assay [17] it was 0%; in [18] it was 9%. The figures for the “%Inh” value in [19] and in assay [20] were 0% and 4%, respectively.
In the case of `O=c1cc(N2CCOCC2)nc2n(Cc3ccccc3F)ccn12` [GSK2297428], the “%Inh” value in assay [1] came to 24%; in assay [2], 0%; in assay [3], 0%; in assay [4], 2%; in assay [5] it was 20%; in assay [6] it was 0%. Besides, the “%Inh” value in [7], in assay [8], in [9], in assay [10], in [11] and in assay [12] was 0% in each case. The “%Inh” value in assay [13] worked out at 0%; in assay [14] it was 80%; in assay [15] (setting [21]) it was 3%; in assay [16], 35%; in assay [17] it was 0%; in assay [18], 33%. In addition, the “%Inh” value was 0% in [19] and 35% in assay [20].
Take `Nc1ncnc2occ(-c3ccc4c(c3)CCN4C(=O)Cc3cc(F)ccc3F)c12` [GSK2645446]: the “%Inh” value in [1] came out at 6%; in assay [2], 0%; in assay [3], 0%; in [4], 1%; in [5], 0%; in assay [6] it was 0%. The “%Inh” value in assay [7], in assay [8], in [9], in [10], in assay [11] and in assay [12] was 0% in each case. The “%Inh” value is 0% in [13]; 0% in [14]; 2% in assay [15] (setting [21]); 0% in assay [16]; 0% in assay [17]; 0% in assay [18]. Moreover, the “%Inh” value in [19] and in [20] was 0% in each case.
Regarding `CNC(=O)c1ccc(C)c(-n2c(C)cc(OCc3ccc(F)cc3F)c(Br)c2=O)c1`, the “%Inh” value is 2% in assay [1]; 0% in assay [2]; 0% in assay [3]; 0% in assay [4]; 0% in assay [5]; 0% in assay [6]. Moreover, the “%Inh” value came to 0% in assay [7]; 0% in [8]; 0% in assay [9]; 4% in assay [10]; 0% in assay [11]; 2% in [12]. The “%Inh” value in assay [13] was 0%; in assay [14], 0%; in assay [15] (setting [21]), 0%; in assay [16], 18%; in [17], 0%; in [18] it was 0%. For the same compound, the “%Inh” value in assay [19] and in assay [20] was 0% each time.
With `CCn1c(-c2ccccc2)nc2cnccc21` [SB-733416], the “%Inh” value in assay [1] was determined as 53%; in assay [2] it was 0%; in assay [3], 0%; in [4], 27%; in assay [5], 27%; in [6] it was 14%. For the same compound, the “%Inh” value stood at 0% in [7]; 0% in assay [8]; 6% in [9]; 0% in assay [10]; 70% in assay [11]; 29% in assay [12]. The “%Inh” value is recorded as 0% in [13]; 0% in [14]; 25% in assay [15] (setting [21]); 0% in assay [16]; 17% in [17]; 0% in [18]. In addition, the “%Inh” value was found to be 0% in assay [19] and 10% in [20].
In the case of `O=C1NC(=O)C(c2ccc(Cl)cc2)=C1Nc1cccc(Cl)c1` [SB-317651], the “%Inh” value is listed as 0% in assay [1]; 11% in [2]; 0% in [3]; 0% in [4]; 0% in assay [5]; 0% in [6]. In addition, the “%Inh” value amounted to 0% in assay [7]; 2% in assay [8]; 11% in [9]; 0% in [10]; 0% in assay [11]; 21% in assay [12]. Moreover, the “%Inh” value in assay [13] is 30%; in assay [14] it was 0%; in [15] (1 µM), 15%; in assay [16] it was 0%; in [17], 0%; in assay [18], 19%. Also, the “%Inh” value in assay [19] worked out at 34%; in assay [20] it was 0%.
In the case of `Cc1ccc(-c2nc(Nc3ccncc3)c3ccccc3n2)s1` [GSK189015], the “%Inh” value amounted to 39% in assay [1]; 17% in assay [2]; 23% in assay [3]; 10% in [4]; 7% in [5]; 0% in [6]. Further, the “%Inh” value worked out at 53% in [7]; 13% in assay [8]; 9% in [9]; 1% in assay [10]; 0% in assay [11]; 13% in assay [12]. The “%Inh” value in [13] was 0%; in assay [14], 18%; in [15] (setting [21]) it was 28%; in assay [16], 54%; in assay [17], 10%; in [18], 0%. Moreover, the “%Inh” value is listed as 0% in assay [19] and 41% in assay [20].
For the compound `Cn1cnc2c(N)ncnc21` [SKF-97623], the “%Inh” value in [1] stood at 0%; in assay [2], 100%; in [3], 0%; in assay [4], 0%; in [5] it was 0%; in assay [6] it was 0%. The “%Inh” value is given as 0% in [7]; 27% in [8]; 0% in [9]; 29% in [10]; 26% in [11]; 21% in assay [12]. The “%Inh” value in assay [13], in [14], in [15] (setting [21]), in assay [16], in assay [17] and in assay [18] was 0% in each case. Moreover, the “%Inh” value was 11% in assay [19] and 0% in [20].
